The values that follow come from PubChem BioAssay AID2685 (National Center for Advancing Translational Sciences (NCATS), 2010).

Screen size: about 320,000 compounds; about 2,100 (0.66%) were called active. About 53% were inconclusive and are not listed. Calls come from the whole dose curve; as a rule, active = well fitted inhibition curve with a large enough effect in the signal ratio, with a control signal flat (not every such curve was filed as active); inconclusive = small, poorly fitted or top-dose-only effect, or effect the other way, or a change in a side signal; inactive = flat fitted curve, though single readings scatter; the % refers to the signal ratio. Shown is part of a subset that was picked to be rich in actives.
Potency is the fitted concentration of half-maximal effect.

This test in a line: qHTS Assay for Lipid Storage Modulators in Drosophila S3 Cells.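 For cell number change: cells counted by Cell Tracker Red CMTPX staining in the red channel.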 The note with it: BODIPY lipid droplet fluorescence, 18-24 h, cells fed with added oleic acid; cell number change: measured here: cell count max response; series mostly up to 46.1 µM. The procedure, abridged: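 Laser-scanning cytometry quantifies lipid droplet accumulation (500–530 nm total intensity; droplet/cell object ratio) in oleic acid-fed (400 uM added) Drosophila S3 cells treated with a concentration series. 20 uM Triacsin C defined 100% inhibition.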
(qHTS replaces the single test concentration by a dilution series.)
`COc1cc(OC)c2ccc(=O)oc2c1C(CCN1CCCC1)c1ccc(N(C)C)cc1` (stereo not given): the Potency result is “inactive” and the cell number change was 0.759%. In the same order, the values of `CC1(OC(=O)C2CCCC2)C(=O)C=C2C=C(c3ccsc3)N(CCCCO)C=C2C1=O` (stereo not given) are “inactive” and -2.75%. In the same order, the values of `O=C(Nc1ccc2c(c1)OCCO2)c1ccc(Cl)cc1Cl` are “inactive” and -12.4%. In the same order, the values of `O=S(=O)(NCc1ccccc1)c1ccc(-n2cccn2)cc1` are “inactive” and -18%. Turning to `COc1ccc(NC(=O)N2Cc3ccccc3CC2C(=O)NC(C)(C)C)cc1` (stereo not given), the Potency entry is “inactive” and the cell number change is -0.759%. Regarding `O=C(C#Cc1ccccc1)Nc1cccc(F)c1`, the Potency is 1.16 µM (active) and the cell number change was -19.6%. In the same order, the values of `Cc1cccc(C(=O)Nc2ccc(N3CCN(S(C)(=O)=O)CC3)cc2)c1` are “inactive” and 1.55%. In the same order, the values of `Cc1cc(NS(=O)(=O)c2ccc3c(c2)OCCO3)no1` are “inactive” and 5.55%. In the same order, the values of `CCCc1cc(=O)oc2c(C)c(OCC(=O)NCCCN3CCOCC3)ccc12` are “inactive” and 7.37%. With `CCCNC(=O)CSCc1nc(-c2ccc(SC)cc2)oc1C`, the Potency entry is “inactive” and the cell number change was 10.2%.

Regarding `CN1CCN(C(=O)/C=C/c2ccc([N+](=O)[O-])o2)CC1`, the Potency is 32.6 µM (active) and the cell number change was determined as -21.6%. In the same order, the values of `Cc1ccc(S(=O)(=O)CCC(=O)OCc2ccc(Cl)cc2)cc1` are “inactive” and -1.83%.

For `O=C(NC(NC(=S)Nc1ccc(Cl)cc1Cl)C(Cl)(Cl)Cl)c1cccc([N+](=O)[O-])c1` (stereo not given), the Potency result was “inactive” and the cell number change worked out at 12.3%.

Consider `CC(C)(C)c1[nH]ncc1[N+](=O)[O-]`, for which the Potency entry was “inactive” and the cell number change came out at -8.1%. For `O=C(Nc1ccccc1)N(CCN1CCOCC1)Cc1cccc(Cl)c1` the same measures were “inactive” and -10.2%. As for `COc1ccc(NC(=O)CCS(=O)(=O)c2ccc(Cl)cc2)cc1`, the Potency entry is “inactive”. In the case of `O=C(N/N=C/c1cccc2ccccc12)c1cccc(F)c1`, the Potency was 11.2 µM (active) and the cell number change was -0.111%.

For the compound `O=C(c1ccc(=O)[nH]c1)N1CCN(S(=O)(=O)c2ccc3ccccc3c2)CC1`, the Potency result was “inactive” and the cell number change amounted to -9.74%. For `CC(=O)N1CCc2cc(S(=O)(=O)Nc3ccc(C)cc3)ccc21` the same measures were “inactive” and 8.46%.

For the compound `O=C(CSc1nnc(NC(=O)c2ccccc2)s1)NC1CCCC1`, the Potency result is “inactive” and the cell number change was determined as -5.42%. For `Cc1ccccc1S(=O)Cc1ccc(C(=O)NCCCN2CCCCC2)o1` (stereo not given) the same measures were 4.11 µM (active) and -18.3%.

For the compound `CC(=O)N1CCc2cc(Br)cc(S(=O)(=O)N3CCCCC3)c21`, the Potency result was “inactive” and the cell number change is -26.2%.

For the compound `CCOC(=O)C(CCCOc1cccc(OC)c1)C(=O)OCC`, the Potency entry is “inactive” and the cell number change was -10.4%. As for `CC1CCN(S(=O)(=O)c2ccc3ccccc3c2)CC1`, the Potency was 3.26 µM (active) and the cell number change is 5.85%. For `O=C1C2C3c4ccccc4C(c4ccccc43)C2C(=O)N1/N=C/c1cccc(O)c1` (stereo not given) the same measures were “inactive” and 9.29%. Regarding `O=C(COC(=O)c1cccc(S(=O)(=O)N2CCCC2)c1)Nc1ccccc1`, the Potency entry is “inactive”. As to `CCC1Oc2ccccc2N(CC(=O)NC2CCCCC2)C1=O` (stereo not given), the Potency entry is “inactive” and the cell number change was 2.82%. For the compound `CCc1ccc(C(=O)/C=C/c2ccc([N+](=O)[O-])o2)cc1`, the Potency is 1.3 µM (active) and the cell number change is -21.1%. In the same order, the values of `CC(C)C(=O)Nc1ccc(C(=O)N2CCN(C(=O)c3ccco3)CC2)cc1` are 4.61 µM (active) and 6.86%.

As to `Cc1ccccc1Nc1nnc(SCC(=O)Nc2ccccc2[N+](=O)[O-])s1`, the Potency result is “inactive” and the cell number change is -4.61%.

With `Cc1c(C(=O)NCCCN2CCOCC2)oc2ccc(S(=O)(=O)N3CCOCC3)cc12`, the Potency result was “inactive” and the cell number change is 20.6%.

Take `COc1cc(NC2CCCCC2O)c2nc(-c3ccc(Cl)cc3)ccc2c1` (stereo not given): the Potency was 14.6 µM (active) and the cell number change is -29.8%. As to `COc1ccc(C(=O)NC2CCCc3c2cnn3-c2cc(F)cc(F)c2)c(OC)c1OC` (stereo not given), the Potency result was “inactive”. For the compound `Cc1ccc(Nc2cc(C)nc(-c3ccccc3)n2)cc1`, the Potency result was “inactive”. Consider `O=C(CN1C(=O)NC(Cc2ccccc2)C1=O)Nc1ccc(OC(F)(F)F)cc1` (stereo not given), for which the Potency was 23.1 µM (active) and the cell number change was -11.8%. In the same order, the values of `Cc1ccccc1OCC1CNC(=O)O1` (stereo not given) are “inactive” and 6.67%. Take `COc1ccc2[nH]c(=O)c(CN(CCN(C)C)C(=O)NCc3ccccc3)cc2c1`: the Potency result is “inactive” and the cell number change was 17.8%.

Regarding `O=[N+]([O-])/C=C/c1cn(Cc2ccccc2)c2ccccc12`, the Potency is 10.3 µM (active).

For `C=CCn1c(SCC(=O)NCc2ccc3c(c2)OCO3)nnc1C1CCCCC1`, the Potency result is “inactive” and the cell number change is -24%. For `O=C(O)CCCC(=O)Nc1nc(-c2ccc(F)cc2)cs1`, the Potency entry was “inactive”.

Regarding `CC1(C)C2CCC1(CS(=O)(=O)Nc1ccccc1)C(=O)C2` (stereo not given), the Potency result is “inactive” and the cell number change is -22.6%. In the same order, the values of `Cc1ccc(-c2cc(C(=O)NC3CCCC3)no2)cc1` are “inactive” and -1.32%. In the same order, the values of `COc1ccc(-c2ccc(NS(=O)(=O)c3cc([N+](=O)[O-])c(C)c([N+](=O)[O-])c3)cc2)nn1` are “inactive” and -13.5%.

With `Cc1cc([N+](=O)[O-])nn1CCC(=O)Nc1nccs1`, the Potency result is “inactive” and the cell number change came out at 0.24%. Take `Fc1ccc(CNn2cnnc2SCc2ccc(F)cc2)cc1`: the Potency entry was “inactive” and the cell number change was 9.34%. In the same order, the values of `Cc1cccc(NC(=O)CN2C(=O)N/C(=C\c3ccc(-c4cccc(C(=O)O)c4)o3)C2=O)c1` are “inactive” and -0.725%. In the same order, the values of `CCOc1ccccc1NCc1cc(=O)oc2cc(C)c(O)cc12` are 3.66 µM (active) and -1.8%.

For `O=C(CN1CCN(C(=O)CNC(=O)c2ccc3c(c2)OCO3)CC1)Nc1ccccc1Cl`, the Potency entry is “inactive” and the cell number change is 2.76%. On to `COc1cc(C(C[N+](=O)[O-])c2c(C)cc3ccccn23)ccc1O` (stereo not given), for which the Potency was 0.651 µM (active) and the cell number change is 15.3%. In the same order, the values of `COc1ccc(NC(=O)NC2CCCCCCC2)c(OC)c1` are “inactive” and -0.578%. For `Cn1c(CCNC(=O)c2ccc(Cl)cc2)n[nH]c1=S` the same measures were “inactive” and -13.4%. As to `CCn1c(SC)nnc1-c1sc2cc(Cl)ccc2c1Cl`, the Potency entry was “inactive” and the cell number change is -4.88%.

As to `Cc1c(OCC(=O)NCCCN2CCOCC2)ccc2c3c(c(=O)oc12)CCC3`, the Potency entry was “inactive” and the cell number change was determined as -21.2%. In the same order, the values of `CCCCN(C(=O)c1cccc(S(=O)(=O)N2CC(C)OC(C)C2)c1)c1c(N)n(CCCC)c(=O)[nH]c1=O` (stereo not given) are “inactive” and 6.37%. For `O=C(CN1C(=O)c2cccnc2Oc2ccc(Cl)cc21)NCCc1ccccc1` the same measures were “inactive” and 10.9%.

As for `CCN1C(=O)[C@H]2[C@@H](c3ccc(-c4ccccc4)cc3)N3CCCC[C@@]3(C(=O)OC)[C@H]2C1=O`, the Potency result was “inactive”.

For `Cc1ccc(S(=O)(=O)N2CCCCCC2)cc1[N+](=O)[O-]`, the Potency result was “inactive” and the cell number change is -8.44%. Regarding `Cc1cccn2c(=O)c3cc(C(=O)NCCCN4CCCC4=O)n(C)c3nc12`, the Potency entry is “inactive”. With `CC(C)C[C@H](NC(=O)NCc1ccc(Cl)cc1)C(=O)O`, the Potency is 6.51 µM (active) and the cell number change is -1.47%. Regarding `Cc1ccc(-c2c(C(=O)N/N=C/c3cccs3)nnn2-c2nonc2N)cc1`, the Potency result is “inactive” and the cell number change is -27.4%. For the compound `CC(C(=O)N1CCc2ccccc21)N1CCc2ccccc2C1` (stereo not given), the Potency entry was “inactive” and the cell number change is -14.5%. For `CC(=O)C1=C(O)C(=O)N(Cc2ccccc2)C1c1ccccc1F` (stereo not given) the same measures were 18.4 µM (active) and -6.03%.

Regarding `O=C(CCl)Nc1ccc(N=Nc2ccccc2)cc1`, the Potency is 5.8 µM (active) and the cell number change is -14.8%. In the same order, the values of `COc1ccc(NC(=O)c2cccc(N3C(=O)C4C5C=CC(C6CC56)C4C3=O)c2)cc1` (stereo not given) are “inactive” and 8.84%. For `O=C(CN1C(=O)CCS(=O)(=O)c2ccccc21)Nc1ccc2c(c1)OCCO2` the same measures were “inactive” and -1.7%.

With `CCOC(=O)[C@H]1[C@H]2COc3ccc(C)cc3[C@@H]2N2C(=O)c3cc(F)ccc3NC(=O)[C@@]12C`, the Potency result is “inactive” and the cell number change was -22.1%. For `COCCCNC(=O)Cc1c(C)c2cc3c(cc2oc1=O)OC(C)(C)CC3` the same measures were “inactive” and -2.78%. For `S=c1[nH]nc(-c2cccnc2)n1/N=C/c1ccco1` the same measures were “inactive” and 1.79%. As for `O=C1O/C(=C\C(=O)N2CCOCC2)c2ccccc21`, the Potency entry was “inactive” and the cell number change came to 1.94%. For `CC(C)(C)NC(=O)COC(=O)c1ccc2c(c1)C(=O)N(Cc1ccco1)C2=O` the same measures were “inactive” and -13.3%. For `O=C(O)C1CCCN1C(=O)Nc1ccc(F)cc1` (stereo not given) the same measures were 6.51 µM (active) and 1.35%. As for `Cc1ccnc(NC(=O)c2ccc(Br)s2)c1`, the Potency entry was “inactive” and the cell number change is 12.2%. For `CCOC(=O)CSc1ccc(S(=O)(=O)N(CC)CC)cc1[N+](=O)[O-]` the same measures were “inactive” and 15.5%.

As to `O=C(c1ccccc1Oc1ccccc1)N1CCN(c2ccc(F)cc2)CC1`, the Potency entry was “inactive” and the cell number change was 14.1%. With `O=C(NC(C(=O)c1ccccc1)n1cnccc1=O)c1ccccc1` (stereo not given), the Potency result is “inactive” and the cell number change came to -10.1%. In the same order, the values of `O=C(Nc1cccc(-n2cnnn2)c1)c1cccs1` are “inactive” and -3.63%. For `CC(C)Oc1ccc(CNC(=O)C2CCCN(S(=O)(=O)N3CCOCC3)C2)cc1` (stereo not given) the same measures were “inactive” and 24.2%. For `COc1ccc(NS(=O)(=O)c2ccc(N)c(C(=O)O)c2)cc1`, the Potency was 20.6 µM (active) and the cell number change was 1.73%. For the compound `COc1ccc(N(CC(=O)N/N=C/c2cc3ccc(OC)cc3nc2Cl)S(=O)(=O)c2ccccc2)cc1`, the Potency entry was “inactive” and the cell number change is 5.98%. Consider `CC1CCCCN1C(=O)c1ccc(Br)o1` (stereo not given), for which the Potency result was “inactive” and the cell number change was 0.829%. For `CC(C)NC(=O)c1[nH]nc2c1CCc1ccccc1-2` the same measures were “inactive” and -0.945%. For `CCS(=O)(=O)c1ncc(Cl)c(C(=O)Nc2ccc(S(=O)(=O)N3CCC(C)CC3)cc2)n1` the same measures were 1.3 µM (active) and -22.6%. In the same order, the values of `CCOc1ccc(/C=N/NC2=NCCCCC2)cc1` are “inactive” and 8.72%. `CCOC(=O)N1CCN(C(=O)c2ccc(Cn3c(=S)[nH]c4cc(OCC)c(OCC)cc4c3=O)cc2)CC1`: the Potency entry is “inactive”.

For `CCCNC(=O)Cn1cnc2sc(C(=O)N3CCCC(C(=O)OCC)C3)c(C)c2c1=O` (stereo not given), the Potency result was “inactive” and the cell number change was -16.1%. For `CCC(=O)Nc1ccccc1-c1nc2ccccc2[nH]c1=O` the same measures were “inactive” and -8.79%. For `Cc1ccc(O)c(NC(=O)CN(C)S(=O)(=O)c2ccc(Cl)cc2)c1` the same measures were “inactive” and 2.51%. In the same order, the values of `OC(CNCc1cccnc1)COc1ccc2ccccc2c1` (stereo not given) are “inactive” and -3.7%. On to `COCC(=O)Nc1ccc(C(C)C)cc1`, for which the Potency entry is “inactive” and the cell number change was 24.3%. In the same order, the values of `COc1ccc(OC)c(-c2cc(C(=O)N3CCN(c4ncccn4)CC3)c3ccccc3n2)c1` are “inactive” and -4.49%. Take `O=C(NC1CC2CCCC(C1)N2C(=O)Nc1ccccc1)c1ccncc1` (stereo not given): the Potency result is “inactive” and the cell number change was 23.5%.

Regarding `Cn1c(=O)n(C)c2cc(NC(=O)c3ccc(F)cc3)ccc21`, the Potency entry is “inactive” and the cell number change amounted to -7.46%. For `O=C(O)CN1C(=O)NC2(CCCc3ccccc32)C1=O` (stereo not given) the same measures were “inactive” and 8.55%.

Consider `COc1ccc(NC(=O)COc2cccc(-n3cnnn3)c2)cc1`, for which the Potency entry is “inactive” and the cell number change stood at -3.85%. In the same order, the values of `CCn1c(=Nc2ccc(N3CCOCC3)cc2)ccc2ccccc21` are 9.2 µM (active) and -184%.

On to `Cc1ccc(NC2CCCN(C(=O)c3ccoc3)C2)cc1C` (stereo not given), for which the Potency entry is “inactive” and the cell number change turned out to be -11.9%. In the same order, the values of `COCCCn1c(-c2ccc(OC)cc2)nc2nc3ccccc3nc21` are “inactive” and 5.75%.
